These results are taken from PubChem BioAssay AID602197 (NMMLSC, 2012).

The list shows a part of the results. The source made the active and inactive calls. Cut-off read from the data, not from the text of the source: active = response above about 24%; inactive = the rest.

This assay is described as follows: V-ATPase regulators in yeast, one dose – S. cerevisiae, pH-sensitive GFP, second cherry-pick, confirmation (AID 602197).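 Note: plate controls were vehicle wells for no effect and positive control wells for full effect.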 As to conditions: S. cerevisiae pHLuorin cytosolic pH, V-ATPase proton transport; at 10 µM; hits give high values.
`O=S1(=O)C=C(SCCN2CCCC2)c2ccccc21`: the response was -0.88% (inactive).

With `CC1=NOC(=O)/C1=C\c1ccccc1`, the response was 30.5% (active). In the case of `CCOc1ccc(CCNC(=O)C2=C(C)C(=O)OC23CCC(C)CC3)cc1OCC` (stereo not drawn) it was 5.21% (inactive); in that of `Cc1cc(OC(=O)c2ccccc2)c([N+](=O)[O-])c(=O)[nH]1`, 1.38% (inactive); in that of `O=C1c2ccccc2C(=O)N1CCCCCCN1C(=O)c2ccccc2C1=O`, 2.04% (inactive). For the compound `O=C1Oc2ccccc2C(=O)/C1=C/c1ccccc1O`, the response was 91.4% (active). In the case of `COC(=O)c1cc(Oc2ccc(S(=O)(=O)N3CCOCC3)cc2[N+](=O)[O-])cc(C(=O)OC)c1` it was 0.18% (inactive); in that of `O=C(COc1cc2oc(=O)c3c(c2cc1Cl)CCC3)NCCCN1CCOCC1`, 2.9% (inactive); in that of `Cc1cc(=O)c2ccc(NC(=O)c3ccccc3)cc2[nH]1`, -0.97% (inactive). With `C/C=C/C(=O)OCc1csc(CC(=O)Nc2ccccc2C)n1`, the response is -3.22% (inactive). `CC(=O)N1CCC(N(C(=O)Nc2ccc(Cl)cc2)C(C)C)CC1`: the response is 2.59% (inactive). The same measure for `COc1cc2c(cc1/C=C1/NC(=O)N(c3ccccc3)C1=O)OCO2`: -0.72% (inactive); for `Cc1ccc2nc(-c3ccncc3)cc(C(=O)Nc3ccc(OC(F)F)cc3)c2c1`: 2.3% (inactive); for `O=C(NC1CCN(Cc2ccccc2)CC1)c1cc(Br)c(Br)[nH]1`: 2.14% (inactive). The same measure for `COc1ccc(C(=O)N(Cc2ccccc2)c2ccc(C)cc2)cc1S(=O)(=O)N1CCOCC1`: -6.57% (inactive); for `CNC(=O)c1csc(Cc2c(Cl)sc3ccc(Cl)cc23)n1`: 2.33% (inactive); for `CC1=NN(c2ccc(Cl)c(C(=O)O)c2)C(=O)/C1=C/c1ccc(-c2ccccc2[N+](=O)[O-])o1`: 1.31% (inactive). The same measure for `O=C(NCC1CCCCC1)c1cc(S(=O)(=O)N2CCCCC2)ccc1N1CCOCC1`: -0.11% (inactive); for `CCOC(=O)CNC(=O)CSc1nnc(COc2ccc(Cl)cc2)n1CC`: -1.08% (inactive); for `COc1ccc(N2CCN(C(=O)/C(C#N)=C/c3ccccc3)CC2)cc1`: -3.48% (inactive). For `CCCc1nnc(NC(=O)c2cc(OC)cc(OC)c2)s1`, the response is -0.87% (inactive).

On to `CCOC(=O)N1CCN(CC(=O)n2c(C)c(C)c3ccccc32)CC1`, for which the response is 1.66% (inactive). On to `Cc1cc(=O)[nH]c(N/N=C/c2c(C)nn(-c3ccccc3Cl)c2Cl)n1`, for which the response was -0.02% (inactive).
